9 compounds from PubChem BioAssay (NCI) can be followed below.

About 83,000 compounds went through this panel and 20% of them were active in at least one assay; those are over-represented in the sample as a whole.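 Values shown are percent growth following 48 h exposure of cells in 96-well plates to a single concentration of compound; below 10 was considered active.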 Values without a mark were called inactive. The source made the active and inactive calls.

Experiment in all cases: NCI-60 one-dose screen, 48 h (100 = growth as untreated, 0 = no growth, -100 = all killed)
Experiment [1] concerns EKVX NSCLC. Conditions: 10 µM unless noted.
For experiment [2], the system named is UO-31 renal. Conditions: 10 µM unless noted.
Experiment [3] relates to TK-10 renal. As to conditions: 10 µM unless noted.
Experiment [4] concerns ACHN renal. Conditions: 10 µM unless noted.
In experiment [5] the test system is CAKI-1 renal. As to conditions: 10 µM unless noted.
The test system of experiment [6] is A498 renal. Conditions: 10 µM unless noted.
Experiment [7] concerns CCRF-CEM leukemia. Conditions: 10 µM unless noted.
Experiment [8] concerns MOLT-4 leukemia. As to conditions: 10 µM unless noted.
Experiment [9] relates to SR leukemia. As to conditions: 10 µM unless noted.
In experiment [10] the test system is RPMI-8226 leukemia. As to conditions: 10 µM unless noted.
The subject of experiment [11] is OVCAR-8 ovarian. As to conditions: 10 µM unless noted.
Experiment [12] relates to OVCAR-5 ovarian. As to conditions: 10 µM unless noted.
Experiment [13] relates to OVCAR-4 ovarian. As to conditions: 10 µM unless noted.
Experiment [14] concerns SK-OV-3 ovarian. Conditions: 10 µM unless noted.
Experiment [15] concerns IGROV1 ovarian. As to conditions: 10 µM unless noted.
In experiment [16] the test system is OVCAR-3 ovarian. Conditions: 10 µM unless noted.
The test system of experiment [17] is HS 578T breast. Conditions: 10 µM.
For experiment [18], the system named is NCI/ADR-RES ovarian. As to conditions: 10 µM unless noted.
The test system of experiment [19] is SN12C renal. Conditions: 10 µM unless noted.

As for `O=C1/C(=C\c2cccn2Cc2ccc(F)cc2)c2ccccc2N1c1c(Cl)cccc1Cl`, the growth in experiment [1] is 54.6%; in experiment [2], 51.8%; in [3], 81%; in [4] it was 62.9%; in experiment [5], 67.5%; in experiment [6], 106%. Moreover, the growth in experiment [7] is 83%; in experiment [8], 74.1%; in [9], 76%; in experiment [10] it was 74.6%; in experiment [11], 81.5%; in experiment [12], 81.9%. Also, the growth in experiment [13] is 34.1%; in experiment [14] it was 96.2%; in [15], 55.8%; in experiment [16] it was 80.7%; in experiment [17], 92.9%; in experiment [18], 76.1%.

As for `Cc1ccc2nc(CN(CCN(Cc3nc4ccc(C)cc4[nH]3)Cc3nc4ccc(C)cc4[nH]3)Cc3nc4ccc(C)cc4[nH]3)[nH]c2c1`, the growth in experiment [1] is -97.5% (active); in experiment [19] it was -96.7% (active); in experiment [2], -73.7% (active); in experiment [3], -80.9% (active); in [4], -99.2% (active); in experiment [6], -94% (active). Further, the growth in experiment [7] was -61.7% (active); in experiment [11], -71.8% (active); in [12] it was -67.8% (active); in experiment [13], -99.2% (active); in experiment [14] it was -94.6% (active); in experiment [15] it was -95.2% (active). The growth in experiment [16] is -94.4% (active); in experiment [17] it was -74.1% (active); in experiment [18], -72.5% (active).

For `CCOc1c(C#N)c2c(N)ncnc2n1C1OC(CO)C(O)C1O` (stereo not drawn), the growth in [1] is 58.4%; in experiment [19] it was 39.2%; in experiment [2], 6.4% (active); in experiment [3] it was 88.4%; in [4], 33.9%; in experiment [6], -13% (active). Further, the growth was -8.09% (active) in experiment [7]; 89.6% in [11]; 83.6% in [12]; 56.1% in [13]; 52.9% in experiment [14]; -57.7% (active) in [15]. The growth is -41.4% (active) in experiment [16], 50.9% in [17] and 62.4% in experiment [18].

For the compound `COc1cc(-c2csc(NC(=O)Nc3cccc(C(F)(F)F)c3)n2)cc(OC)c1OC`, the growth was 38.3% in experiment [1]; 46% in [2]; 49.4% in [3]; 31.3% in experiment [4]; 48.2% in [5]; 59.1% in experiment [6]. Further, the growth was 28.1% in experiment [7]; 18.1% in [8]; 67.3% in [9]; 18.6% in experiment [10]; 22.6% in experiment [11]; 80.3% in [12]. In addition, the growth is 29.9% in experiment [13]; 80.7% in experiment [14]; 59.6% in experiment [15]; 37.7% in [16]; 71.2% in experiment [17]; 26.5% in [18].

For the compound `COc1cc(/C=C/c2ccc3c(Br)cc(Br)c(O)c3n2)ccc1O`, the growth in experiment [1] was 23.1%; in [19] it was 52.8%; in [2], 0.12% (active); in experiment [3], 30.3%; in experiment [4] it was 22%; in experiment [6] it was -4.9% (active). Besides, the growth in experiment [7] is -24.5% (active); in experiment [11], 17.5%; in [12], 63.2%; in experiment [13] it was 17.4%; in experiment [14], 58.2%; in experiment [15] it was -44.8% (active). Also, the growth in experiment [16] was 1.97% (active); in experiment [18], 6.88% (active).

As to `CN(C)CCOc1nc2c3ccncc3cc(-c3cccc(Cl)c3)c2c2cnccc12`, the growth in [1] was 37.4%; in [2], 14.9%; in experiment [3], 30.7%; in [4], 14.5%; in [5], 29.6%; in [6] it was 35.5%. For the same compound, the growth in experiment [7] was 3.4% (active); in [8], -14.7% (active); in experiment [9] it was -27.7% (active); in [10] it was 9% (active); in experiment [11], 18.2%; in [12], 58.8%. The growth in experiment [13] was 33.5%; in [15], 28.9%; in experiment [16], 45.6%; in experiment [17], 54.3%; in [18] it was 15.4%.

Regarding `N#Cc1c(N)n(C2OC(CO)C(O)C2O)c2ncnc(N)c12` (stereo not drawn), the growth in [1] is -20.3% (active); in experiment [19], 6.49% (active); in experiment [2], -42.1% (active); in [3], -9.6% (active); in experiment [4], 8.86% (active); in experiment [7], -45.1% (active). Further, the growth in experiment [11] is -13.1% (active); in experiment [12], -11.4% (active); in experiment [13], 0.621% (active); in experiment [14], -0.358% (active); in experiment [15], -63% (active); in experiment [16], -62.1% (active). Also, the growth in [17] was -19.2% (active); in experiment [18], -7.81% (active).

Take `c1ccc2c(c1)cnc1ccccc12`: the growth was 115% in experiment [1]; 95.5% in experiment [19]; 95.2% in experiment [2]; 116% in experiment [3]; 100% in experiment [4]; -7.57% (active) in experiment [6]. Besides, the growth is 97.8% in experiment [7]; 97.5% in experiment [11]; 92.2% in [12]; 96.3% in experiment [13]; 96.1% in [14]; 121% in [15]. The values for the growth in experiment [17] and in experiment [18] were 100% and 101%, respectively.

As for `CCOC(=O)C1=C(C)NC(SCc2nnc(-c3ccc(Cl)cc3)o2)=NC1c1ccc(Br)cc1` (stereo not drawn), the growth in experiment [1] is 71.3%; in experiment [2] it was 52.6%; in experiment [3] it was 79.9%; in [4], 69.7%; in [5], 67.2%; in experiment [6], 73.2%. Moreover, the growth in experiment [7] is 43.4%; in experiment [8] it was 8.29% (active); in experiment [9] it was 38.8%; in experiment [10] it was 38.4%; in [11], 72.7%; in [12] it was 93.9%. Further, the growth was 69.6% in experiment [13]; 82% in [14]; 65.5% in experiment [15]; 77.5% in [16]; 87.1% in experiment [17]; 67.5% in [18].
